Laboratory results published in PubChem BioAssay (Tox21).
Inconclusive results are not listed. A call without a number means that no potency is given here. Unmarked numbers belong to inactive results. The source made the active and inactive calls. Calls come from the whole dose curve; as a rule, active = well fitted curve in the direction sought with a large enough effect in the repeat runs; inconclusive = weak or mixed curves; inactive = no such curve, though single readings can be large; an effect the other way counts as inactive or inconclusive.

Tested on: not listed separately
Assay: qHTS assay to identify small molecule agonists of the constitutive androstane receptor (CAR) signaling pathway - cell viability counter screen (AID 1224836); note: nearly all actives have a fitted effect of over 45% in size
Conditions: HepG2-CYP2B6-hCAR viability, CellTiter-Fluor, 23 h, PK11195 added to every well; series mostly up to 92.4 µM
Summary of the method: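 Cell viability multiplexed with the CAR agonist screen: CellTiter-Fluor fluorescence after 23 hr at 37 C. HepG2-CYP2B6-hCAR cells got compounds at 15 concentrations with PK11195 at 0.75 uM final.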

| Structure (SMILES) | Potency | viability change, negative = cytotoxic |
| --- | --- | --- |
| Cc1cccc(C)c1NC(=O)c1cc(S(N)(=O)=O)c(Cl)cc1O | inactive | – |
| CCCC(=O)OC(=O)CCC | inactive | – |
| O=CNNC=O | inactive | – |
| CSSc1ccoc1C | inactive | – |
| Nc1ccc(S(=O)(=O)NCc2ccccc2)cc1 | inactive | – |
| CCCCCCCC(=O)OCCCCCC | inactive | – |
| c1ccc(CCCc2ccncc2)cc1 | inactive | – |
| COc1ccc(C2C(=O)c3ccccc3C2=O)cc1 | inactive | – |
| O=C(c1ccccc1)c1ccc(O)cc1 | inactive | – |
| CCN(CC)CCOC(=O)C(c1ccccc1)c1ccccc1 | inactive | – |
| Cc1cc(CCCOc2c(C)cc(-c3noc(C(F)(F)F)n3)cc2C)on1 | inactive | – |
| CCCCCCC(CO)CCCC (centres undefined) | inactive | – |
| CCCOC(=O)c1c(Cl)c(Cl)c(Cl)c(Cl)c1C(=O)OCCC | inactive | – |
| CC(C)N(C)C | inactive | – |
| CC(=O)NNC(C)=O | inactive | – |
| CC(C)(O)c1coc(S(=O)(=O)NC(=O)Nc2c3c(cc4c2CCC4)CCC3)c1 | inactive | – |

| Structure (SMILES) | Potency | viability change, negative = cytotoxic |
| --- | --- | --- |
| CCOC(=O)C(C)O (centres undefined) | inactive | – |
| Cc1cccc2sc(N)nc12 | inactive | – |
| CCCc1nc2c(C)cc(-c3nc4ccccc4n3C)cc2n1Cc1ccc(-c2ccccc2C(=O)O)cc1 | inactive | – |
| c1ccc2sc(SSc3nc4ccccc4s3)nc2c1 | – | 1.07% [at 19 µM] |
| Nc1nc(-c2ccc([N+](=O)[O-])cc2)cs1 | inactive | – |
| O=c1[nH][nH]c(=O)c2cc([N+](=O)[O-])ccc12 | inactive | – |
| CC1=CC[C@@H]2C[C@H]1C2(C)C | – | 1.82% [at 19 µM] |
| CC(C)c1ccc(C(=O)N=C(N)N)cc1S(C)(=O)=O | inactive | – |
| CCCCCCCCCCCCCOS(=O)(=O)O | inactive | – |
| BrC(Br)C(Br)Br | inactive | – |
| CCC(Cl)CC(Cl)C(Cl)C(Cl)C(Cl)C(C)Cl (centres undefined) | – | -5.9% [at 19 µM] |
| O=C1OC(=O)c2c(Br)c(Br)c(Br)c(Br)c21 | inactive | – |
| CC(C)OC(=O)c1ccccc1C(=O)OC(C)C | inactive | – |
| O=c1[nH]c2cc(C(F)(F)F)c(N3CCOCC3)cc2n(CP(=O)(O)O)c1=O | inactive | – |
| COc1ccc(C)cc1 | inactive | – |

Tested on: not listed separately
Assay: qHTS assay to identify small molecule antagonists of the constitutive androstane receptor (CAR) signaling pathway - cell viability counter screen (AID 1224837); note: nearly all actives have a fitted effect of over 45% in size
Conditions: HepG2-CYP2B6-hCAR viability, CellTiter-Fluor, 23 h, co-treated with 50 nM CITCO; series mostly up to 92.4 µM
Summary of the method: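 Counter screen run in HepG2-CYP2B6-hCAR cells: 4 hr settle, compound titration (15 concentrations) with 50 nM CITCO, 23 hr at 37 C/5% CO2, CellTiter-Fluor fluorescence.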

| Structure (SMILES) | Potency | activity change, negative = cytotoxicity |
| --- | --- | --- |
| O=C(O)CCCc1c[nH]c2ccccc12 | inactive | – |
| CCCC(=O)OC(=O)CCC | inactive | – |
| O=CNNC=O | inactive | – |
| CSSc1ccoc1C | inactive | – |
| c1ccc(CCCc2ccncc2)cc1 | inactive | – |
| CCN(CC)C(=O)N1CCN(C)CC1 | inactive | – |
| COc1ccc(C2C(=O)c3ccccc3C2=O)cc1 | inactive | – |
| O=C(c1ccccc1)c1ccc(O)cc1 | inactive | – |
| CCN(CC)CCOC(=O)C(c1ccccc1)c1ccccc1 | inactive | – |
| Cc1cc(CCCOc2c(C)cc(-c3noc(C(F)(F)F)n3)cc2C)on1 | inactive | – |
| CCCCCCC(CO)CCCC (centres undefined) | inactive | – |
| CCCOC(=O)c1c(Cl)c(Cl)c(Cl)c(Cl)c1C(=O)OCCC | inactive | – |
| C=CC(=O)O | inactive | – |
| CC(C)N(C)C | inactive | – |
| CC(=O)NNC(C)=O | inactive | – |
| CC(C)(O)c1coc(S(=O)(=O)NC(=O)Nc2c3c(cc4c2CCC4)CCC3)c1 | inactive | – |
| CCOC(=O)C(C)O (centres undefined) | inactive | – |
| CC1CCc2nccnc21 (centres undefined) | inactive | – |
| Cc1ccc2nc(N)[nH]c(=O)c2c1Sc1ccncc1 | inactive | – |
| Nc1nc(-c2ccc([N+](=O)[O-])cc2)cs1 | inactive | – |
| CC1=CC[C@@H]2C[C@H]1C2(C)C | – | -2.4% [at 19 µM] |
| COc1cc(C(C)=O)ccc1OCCCN1CCC(c2noc3cc(F)ccc23)CC1 | inactive | – |
| CCCCCCCCCCCC(=O)OCC(O)CO (centres undefined) | inactive | – |
| CCCCCCCCCCCCCOS(=O)(=O)O | inactive | – |
| CCC(Cl)CC(Cl)C(Cl)C(Cl)C(Cl)C(C)Cl (centres undefined) | – | -3.5% [at 19 µM] |
| O=C1OC(=O)c2c(Br)c(Br)c(Br)c(Br)c21 | inactive | – |
| O=c1[nH]c2cc(C(F)(F)F)c(N3CCOCC3)cc2n(CP(=O)(O)O)c1=O | inactive | – |
| COc1ccc(C)cc1 | inactive | – |

Target: Nuclear receptor subfamily 1 group I member 3 (Homo sapiens) (UniProt Q14994)
Sequence (Q14994 whole entry, looked up): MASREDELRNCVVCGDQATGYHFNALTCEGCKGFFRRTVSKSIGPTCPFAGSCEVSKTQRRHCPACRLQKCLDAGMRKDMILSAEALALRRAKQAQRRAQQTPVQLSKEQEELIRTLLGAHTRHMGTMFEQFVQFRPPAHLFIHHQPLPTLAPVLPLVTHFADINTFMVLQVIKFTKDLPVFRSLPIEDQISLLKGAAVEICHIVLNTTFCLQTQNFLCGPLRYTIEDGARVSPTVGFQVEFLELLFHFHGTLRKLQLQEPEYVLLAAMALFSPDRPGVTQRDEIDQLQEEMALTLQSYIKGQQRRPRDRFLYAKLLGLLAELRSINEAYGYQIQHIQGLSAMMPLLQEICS
Assay: qHTS assay to identify small molecule antagonists of the constitutive androstane receptor (CAR) signaling pathway (AID 1224838);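 note: HepG2 cells stably expressing hCAR with CYP2B6 luciferase reporter stimulated by CITCO; nearly all actives have a fitted effect of over 40% in size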
Conditions: HepG2-CYP2B6-hCAR luciferase, CITCO-stimulated, 24 h; series mostly up to 92.4 µM
Summary of the method: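 Cell line: HepG2 double-stable for hCAR and CYP2B6-2.2kb reporter. Agonist: CITCO, 50 nM final. Compounds: 15 concentrations, 24 h, 37 C. Detection: ONE-Glo luminescence.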

| Structure (SMILES) | Potency | activity, negative = inhibition |
| --- | --- | --- |
| Cc1cccc(C)c1NC(=O)c1cc(S(N)(=O)=O)c(Cl)cc1O | inactive | – |
| CCCC(=O)OC(=O)CCC | inactive | – |
| CSSc1ccoc1C | inactive | – |
| Nc1ccc(S(=O)(=O)NCc2ccccc2)cc1 | inactive | – |
| CCCCCCCC(=O)OCCCCCC | inactive | – |
| Cc1cc([N+](=O)[O-])ccc1N | inactive | – |
| COc1ccc(C2C(=O)c3ccccc3C2=O)cc1 | inactive | – |
| O=C(c1ccccc1)c1ccc(O)cc1 | inactive | – |
| CCN(CC)CCOC(=O)C(c1ccccc1)c1ccccc1 | inactive | – |
| Cc1cc(CCCOc2c(C)cc(-c3noc(C(F)(F)F)n3)cc2C)on1 | inactive | – |
| CCCCCCC(CO)CCCC (centres undefined) | inactive | – |
| CCCOC(=O)c1c(Cl)c(Cl)c(Cl)c(Cl)c1C(=O)OCCC | inactive | – |
| C=CC(=O)O | inactive | – |
| CC(C)N(C)C | inactive | – |
| CC(C)(O)c1coc(S(=O)(=O)NC(=O)Nc2c3c(cc4c2CCC4)CCC3)c1 | inactive | – |
| CCOC(=O)C(C)O (centres undefined) | inactive | – |
| Cc1cccc2sc(N)nc12 | inactive | – |
| CCCc1nc2c(C)cc(-c3nc4ccccc4n3C)cc2n1Cc1ccc(-c2ccccc2C(=O)O)cc1 | inactive | – |
| CC1CCc2nccnc21 (centres undefined) | inactive | – |
| c1ccc2sc(SSc3nc4ccccc4s3)nc2c1 | – | 80.4% [at 19 µM] |
| Cc1ccc2nc(N)[nH]c(=O)c2c1Sc1ccncc1 | inactive | – |
| O=c1[nH][nH]c(=O)c2cc([N+](=O)[O-])ccc12 | inactive | – |
| CC(C)c1ccc(C(=O)N=C(N)N)cc1S(C)(=O)=O | inactive | – |
| COc1cc(C(C)=O)ccc1OCCCN1CCC(c2noc3cc(F)ccc23)CC1 | inactive | – |
| CCCCCCCCCCCC(=O)OCC(O)CO (centres undefined) | inactive | – |
| BrC(Br)C(Br)Br | inactive | – |
| CCC(Cl)CC(Cl)C(Cl)C(Cl)C(Cl)C(C)Cl (centres undefined) | – | 94.1% [at 19 µM] |
| O=C1OC(=O)c2c(Br)c(Br)c(Br)c(Br)c21 | inactive | – |
| CC(C)OC(=O)c1ccccc1C(=O)OC(C)C | inactive | – |
| O=c1[nH]c2cc(C(F)(F)F)c(N3CCOCC3)cc2n(CP(=O)(O)O)c1=O | inactive | – |
